# According to publication PMC7862700, “An all-to-all approach to the identification of sequence-specific readers for epigenetic DNA modifications on cytosine”:
# Experiments:
# Assay in all cases: DAPPL (digital affinity profiling via proximity ligation, sequencing); 10 mM Tris-HCl pH 7.5, 50 mM NaCl, 1 mM DTT, 4% glycerol, room temperature, 30 min; GST-TFs on glutathione beads, 16-mer random dsDNA library, 0.1% formaldehyde crosslink after washing; high values mean tight binding
# Details in all cases: protein: recombinant; tags: N-terminal GST; dsDNA, one strand shown
# ETV5 = ETV5 (Homo sapiens, UniProt P41161 1-510)
# Sequence of ETV5 (P41161 whole entry, the tested form may be a part): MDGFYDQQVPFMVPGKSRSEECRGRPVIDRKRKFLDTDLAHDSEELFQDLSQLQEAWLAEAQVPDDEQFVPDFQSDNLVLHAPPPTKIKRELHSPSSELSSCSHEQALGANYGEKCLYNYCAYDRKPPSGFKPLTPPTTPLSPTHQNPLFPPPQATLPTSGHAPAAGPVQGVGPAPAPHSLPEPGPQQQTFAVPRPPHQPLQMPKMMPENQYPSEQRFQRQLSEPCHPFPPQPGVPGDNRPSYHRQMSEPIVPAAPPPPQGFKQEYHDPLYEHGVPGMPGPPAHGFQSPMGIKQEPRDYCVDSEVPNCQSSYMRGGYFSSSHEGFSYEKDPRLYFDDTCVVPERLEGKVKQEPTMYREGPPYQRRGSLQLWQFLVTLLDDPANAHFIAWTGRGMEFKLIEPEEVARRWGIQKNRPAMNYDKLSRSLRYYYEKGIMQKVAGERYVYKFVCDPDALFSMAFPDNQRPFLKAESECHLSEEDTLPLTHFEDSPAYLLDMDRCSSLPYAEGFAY
# In short: (§1)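 Beads coated with glutathione captured GST-fused human transcription factors that had been expressed in yeast, and the factors were then given DNA barcodes and pooled with a tag-only sample. The pools were incubated with 200 nmole of a random double-stranded 16-mer DNA library in Tris/NaCl/DTT/glycerol buffer for 30 min at room temperature, washed, crosslinked with 0.1% formaldehyde and proximity-ligated with BsaI/T4 ligase at 37 °C for 1 h. PCR amplification and Illumina NextSeq500 sequencing came last. Binding signal is each hexamer's read frequency for a factor divided by its frequency for the tag-only sample.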
# ERF = molecular target: T1, ERF (Homo sapiens, UniProt P50548 1-548)
# T1 sequence: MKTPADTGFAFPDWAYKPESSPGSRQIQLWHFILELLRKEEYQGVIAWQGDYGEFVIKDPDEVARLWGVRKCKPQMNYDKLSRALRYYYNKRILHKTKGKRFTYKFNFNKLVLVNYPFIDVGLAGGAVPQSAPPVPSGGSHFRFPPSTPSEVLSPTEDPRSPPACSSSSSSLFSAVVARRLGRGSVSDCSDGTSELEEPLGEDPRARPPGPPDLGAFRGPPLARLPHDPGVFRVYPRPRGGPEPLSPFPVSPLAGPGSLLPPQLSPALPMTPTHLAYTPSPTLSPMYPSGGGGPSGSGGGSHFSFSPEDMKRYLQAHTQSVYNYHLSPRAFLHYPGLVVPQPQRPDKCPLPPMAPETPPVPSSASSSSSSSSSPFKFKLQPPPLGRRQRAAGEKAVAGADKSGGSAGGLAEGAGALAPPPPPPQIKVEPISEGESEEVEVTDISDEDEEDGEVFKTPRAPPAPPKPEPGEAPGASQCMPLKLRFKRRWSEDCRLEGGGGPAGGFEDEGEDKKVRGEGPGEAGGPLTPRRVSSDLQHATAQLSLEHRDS
# In short: as §1
# ELK1 = molecular target: T2, ELK1 (Homo sapiens, UniProt P19419 1-428)
# T2 sequence: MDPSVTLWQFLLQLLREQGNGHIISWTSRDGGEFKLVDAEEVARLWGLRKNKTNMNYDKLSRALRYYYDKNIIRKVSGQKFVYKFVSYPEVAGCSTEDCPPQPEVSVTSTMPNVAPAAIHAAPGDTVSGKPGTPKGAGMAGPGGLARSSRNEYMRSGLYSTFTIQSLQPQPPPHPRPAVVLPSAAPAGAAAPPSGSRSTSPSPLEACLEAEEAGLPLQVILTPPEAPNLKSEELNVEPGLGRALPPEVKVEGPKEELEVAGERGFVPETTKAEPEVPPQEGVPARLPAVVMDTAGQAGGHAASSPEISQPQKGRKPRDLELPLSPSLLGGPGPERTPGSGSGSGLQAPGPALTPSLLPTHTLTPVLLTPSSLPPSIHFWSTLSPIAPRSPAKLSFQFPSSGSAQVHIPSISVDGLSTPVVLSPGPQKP
# In short: as §1
# GABPA = molecular target: T3, GABPA (Homo sapiens, UniProt Q06546 1-454)
# T3 sequence: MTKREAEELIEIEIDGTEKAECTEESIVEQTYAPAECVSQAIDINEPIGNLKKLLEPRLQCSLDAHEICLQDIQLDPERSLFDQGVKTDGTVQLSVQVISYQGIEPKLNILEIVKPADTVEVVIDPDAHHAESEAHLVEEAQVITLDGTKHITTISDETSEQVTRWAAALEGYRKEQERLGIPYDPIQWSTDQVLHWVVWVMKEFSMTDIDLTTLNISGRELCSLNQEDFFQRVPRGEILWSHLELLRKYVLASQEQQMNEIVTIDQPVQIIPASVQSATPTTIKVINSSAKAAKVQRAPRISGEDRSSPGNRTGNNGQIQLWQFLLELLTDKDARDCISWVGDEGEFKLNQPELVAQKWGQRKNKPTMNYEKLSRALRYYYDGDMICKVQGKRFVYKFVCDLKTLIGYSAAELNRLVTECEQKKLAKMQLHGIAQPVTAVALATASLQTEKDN
# In short: as §1
# ERG = molecular target: T4, ERG (Homo sapiens, UniProt P11308 1-479)
# T4 sequence: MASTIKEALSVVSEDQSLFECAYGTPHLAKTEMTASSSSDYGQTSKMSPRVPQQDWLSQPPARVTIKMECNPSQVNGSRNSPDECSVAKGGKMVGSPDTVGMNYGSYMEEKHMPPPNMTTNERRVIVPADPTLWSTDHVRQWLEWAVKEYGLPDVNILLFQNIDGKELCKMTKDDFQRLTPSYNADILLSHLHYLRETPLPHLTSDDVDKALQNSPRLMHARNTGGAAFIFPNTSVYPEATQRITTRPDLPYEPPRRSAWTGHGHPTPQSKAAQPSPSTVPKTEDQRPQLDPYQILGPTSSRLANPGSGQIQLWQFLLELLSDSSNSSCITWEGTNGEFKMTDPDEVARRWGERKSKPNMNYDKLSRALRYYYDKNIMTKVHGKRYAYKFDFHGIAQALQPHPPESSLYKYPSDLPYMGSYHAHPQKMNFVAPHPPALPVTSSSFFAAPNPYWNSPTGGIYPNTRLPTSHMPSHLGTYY
# In short: as §1
# ELF1 = ELF1 (Homo sapiens, UniProt P32519 1-619)
# Sequence of ELF1 (P32519 whole entry): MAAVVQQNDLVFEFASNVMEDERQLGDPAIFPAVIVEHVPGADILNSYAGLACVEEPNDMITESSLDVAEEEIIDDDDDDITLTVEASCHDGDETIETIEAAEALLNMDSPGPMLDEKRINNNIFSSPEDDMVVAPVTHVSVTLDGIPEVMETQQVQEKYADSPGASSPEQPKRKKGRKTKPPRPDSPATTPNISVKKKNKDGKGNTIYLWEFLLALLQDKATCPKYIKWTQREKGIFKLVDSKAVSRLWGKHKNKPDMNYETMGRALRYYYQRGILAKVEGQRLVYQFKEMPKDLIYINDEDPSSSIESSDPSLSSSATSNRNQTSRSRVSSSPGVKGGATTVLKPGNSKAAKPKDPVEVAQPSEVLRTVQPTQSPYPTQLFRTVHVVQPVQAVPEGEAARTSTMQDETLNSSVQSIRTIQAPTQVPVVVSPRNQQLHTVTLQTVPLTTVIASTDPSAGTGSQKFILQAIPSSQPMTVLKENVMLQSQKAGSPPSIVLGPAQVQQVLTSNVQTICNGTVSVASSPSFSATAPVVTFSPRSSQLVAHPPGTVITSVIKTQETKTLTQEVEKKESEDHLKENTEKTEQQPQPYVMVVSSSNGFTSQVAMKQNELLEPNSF
# In short: as §1
# EHF = molecular target: T5, EHF (Homo sapiens, UniProt Q9NZC4 1-300)
# T5 sequence: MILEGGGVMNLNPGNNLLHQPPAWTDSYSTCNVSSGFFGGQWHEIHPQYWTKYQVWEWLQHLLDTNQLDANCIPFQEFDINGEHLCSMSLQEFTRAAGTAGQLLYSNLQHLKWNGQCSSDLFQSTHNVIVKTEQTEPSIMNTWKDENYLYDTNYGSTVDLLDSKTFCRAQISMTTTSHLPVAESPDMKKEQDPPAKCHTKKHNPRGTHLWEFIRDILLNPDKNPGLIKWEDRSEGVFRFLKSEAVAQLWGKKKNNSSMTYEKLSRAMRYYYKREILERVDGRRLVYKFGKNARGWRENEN
# In short: as §1
# SPIB = SPIB (Homo sapiens, UniProt Q01892 1-262)
# Sequence of SPIB (Q01892 whole entry): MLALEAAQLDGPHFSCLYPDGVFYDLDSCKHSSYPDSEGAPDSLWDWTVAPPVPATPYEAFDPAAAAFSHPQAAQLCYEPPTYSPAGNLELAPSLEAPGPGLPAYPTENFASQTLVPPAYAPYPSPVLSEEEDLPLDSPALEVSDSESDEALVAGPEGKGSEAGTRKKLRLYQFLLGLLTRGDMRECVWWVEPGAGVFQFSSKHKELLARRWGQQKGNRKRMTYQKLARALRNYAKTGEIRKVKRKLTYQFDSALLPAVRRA
# In short: as §1
# ELK3 = molecular target: T6, ELK3 (Homo sapiens, UniProt P41970 1-407)
# T6 sequence: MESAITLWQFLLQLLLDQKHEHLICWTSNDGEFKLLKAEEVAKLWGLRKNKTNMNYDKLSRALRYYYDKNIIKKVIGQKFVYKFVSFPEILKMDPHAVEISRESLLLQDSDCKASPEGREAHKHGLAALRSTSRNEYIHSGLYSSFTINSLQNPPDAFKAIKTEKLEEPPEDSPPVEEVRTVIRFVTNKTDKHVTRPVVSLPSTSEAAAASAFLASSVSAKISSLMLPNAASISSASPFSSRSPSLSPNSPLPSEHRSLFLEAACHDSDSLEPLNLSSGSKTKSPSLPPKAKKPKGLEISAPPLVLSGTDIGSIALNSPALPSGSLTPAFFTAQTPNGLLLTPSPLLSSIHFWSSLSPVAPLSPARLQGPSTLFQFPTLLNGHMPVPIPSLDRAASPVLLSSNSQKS
# In short: as §1
# SPIC = molecular target: T7, SPIC (Homo sapiens, UniProt Q8N5J4 1-248)
# T7 sequence: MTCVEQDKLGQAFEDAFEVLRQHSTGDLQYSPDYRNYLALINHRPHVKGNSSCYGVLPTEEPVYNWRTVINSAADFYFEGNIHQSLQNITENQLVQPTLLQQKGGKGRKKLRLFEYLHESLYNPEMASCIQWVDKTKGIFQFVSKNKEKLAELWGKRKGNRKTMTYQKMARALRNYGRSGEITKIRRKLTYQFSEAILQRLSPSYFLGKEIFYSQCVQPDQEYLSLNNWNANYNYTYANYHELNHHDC
# In short: as §1
# ELF4 = ELF4 (Homo sapiens, UniProt Q99607 1-663)
# Sequence of ELF4 (Q99607 whole entry): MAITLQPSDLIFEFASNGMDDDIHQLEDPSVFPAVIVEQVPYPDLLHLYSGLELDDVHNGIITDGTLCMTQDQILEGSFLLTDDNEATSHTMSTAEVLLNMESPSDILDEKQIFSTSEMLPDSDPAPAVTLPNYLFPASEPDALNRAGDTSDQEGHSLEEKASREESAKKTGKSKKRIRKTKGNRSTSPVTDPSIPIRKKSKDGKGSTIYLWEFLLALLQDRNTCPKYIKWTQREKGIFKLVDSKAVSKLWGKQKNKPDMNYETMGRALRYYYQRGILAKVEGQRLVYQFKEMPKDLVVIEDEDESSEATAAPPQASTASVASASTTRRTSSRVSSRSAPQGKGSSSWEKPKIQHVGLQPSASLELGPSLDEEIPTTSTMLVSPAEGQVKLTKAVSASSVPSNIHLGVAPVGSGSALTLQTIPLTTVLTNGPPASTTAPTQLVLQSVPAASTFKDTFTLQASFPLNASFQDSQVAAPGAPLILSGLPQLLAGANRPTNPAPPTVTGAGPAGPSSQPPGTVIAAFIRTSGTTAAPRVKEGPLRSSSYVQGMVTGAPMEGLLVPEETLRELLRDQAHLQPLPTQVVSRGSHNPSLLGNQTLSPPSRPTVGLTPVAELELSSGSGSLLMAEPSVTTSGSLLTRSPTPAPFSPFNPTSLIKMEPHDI
# In short: as §1
# ELF3 = molecular target: T8, ELF3 (Homo sapiens, UniProt P78545 1-371)
# T8 sequence: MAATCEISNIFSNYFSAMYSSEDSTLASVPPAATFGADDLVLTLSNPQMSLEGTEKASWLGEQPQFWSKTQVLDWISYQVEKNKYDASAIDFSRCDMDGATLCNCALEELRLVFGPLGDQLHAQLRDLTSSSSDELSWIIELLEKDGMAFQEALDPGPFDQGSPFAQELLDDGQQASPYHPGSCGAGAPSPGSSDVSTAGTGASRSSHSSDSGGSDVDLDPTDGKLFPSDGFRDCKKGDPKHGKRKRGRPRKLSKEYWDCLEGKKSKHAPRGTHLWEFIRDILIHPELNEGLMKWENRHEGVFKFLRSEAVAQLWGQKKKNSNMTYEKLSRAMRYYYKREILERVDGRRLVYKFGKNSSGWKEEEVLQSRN
# In short: as §1
# ETV1 = ETV1 (Homo sapiens, UniProt P50549 1-477)
# Sequence of ETV1 (P50549 whole entry): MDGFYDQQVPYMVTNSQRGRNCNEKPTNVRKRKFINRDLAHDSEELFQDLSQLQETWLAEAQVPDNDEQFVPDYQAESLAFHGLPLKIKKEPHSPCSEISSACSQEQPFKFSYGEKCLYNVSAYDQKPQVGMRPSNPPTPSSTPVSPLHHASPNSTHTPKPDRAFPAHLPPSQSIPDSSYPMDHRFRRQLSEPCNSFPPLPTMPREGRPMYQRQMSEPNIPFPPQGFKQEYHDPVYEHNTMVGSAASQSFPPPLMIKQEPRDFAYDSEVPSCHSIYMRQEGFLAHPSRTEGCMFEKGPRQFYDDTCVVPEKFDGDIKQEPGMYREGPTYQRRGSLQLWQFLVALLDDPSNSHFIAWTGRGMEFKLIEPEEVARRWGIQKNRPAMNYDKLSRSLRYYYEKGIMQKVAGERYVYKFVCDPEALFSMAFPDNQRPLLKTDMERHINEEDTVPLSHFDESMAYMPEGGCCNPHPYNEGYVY
# In short: as §1
# ETV3L = molecular target: T9, ETV3L (Homo sapiens, UniProt Q6ZN32 1-361)
# T9 sequence: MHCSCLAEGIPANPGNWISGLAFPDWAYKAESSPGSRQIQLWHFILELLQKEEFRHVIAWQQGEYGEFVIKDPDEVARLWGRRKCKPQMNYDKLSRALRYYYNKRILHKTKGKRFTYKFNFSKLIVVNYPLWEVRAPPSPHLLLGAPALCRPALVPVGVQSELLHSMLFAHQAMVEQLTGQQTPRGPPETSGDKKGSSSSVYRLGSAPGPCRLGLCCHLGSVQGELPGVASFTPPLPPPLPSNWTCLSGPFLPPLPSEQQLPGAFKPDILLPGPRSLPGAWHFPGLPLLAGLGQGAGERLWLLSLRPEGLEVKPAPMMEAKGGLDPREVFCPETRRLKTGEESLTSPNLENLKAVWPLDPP
# In short: as §1
# SPDEF = molecular target: T10, SPDEF (Homo sapiens, UniProt O95238 1-335)
# T10 sequence: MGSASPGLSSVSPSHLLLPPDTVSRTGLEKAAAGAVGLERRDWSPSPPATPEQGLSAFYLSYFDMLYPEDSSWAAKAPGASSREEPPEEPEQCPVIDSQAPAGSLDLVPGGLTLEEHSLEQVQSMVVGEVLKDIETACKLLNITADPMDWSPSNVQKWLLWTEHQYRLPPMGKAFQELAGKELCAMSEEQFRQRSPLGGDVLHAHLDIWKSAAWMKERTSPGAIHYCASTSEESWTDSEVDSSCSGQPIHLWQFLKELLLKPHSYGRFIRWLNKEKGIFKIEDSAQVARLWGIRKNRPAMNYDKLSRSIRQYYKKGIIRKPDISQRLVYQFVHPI
# In short: as §1
# ETV7 = molecular target: T11, ETV7 (Homo sapiens, UniProt Q9Y603 1-341)
# T11 sequence: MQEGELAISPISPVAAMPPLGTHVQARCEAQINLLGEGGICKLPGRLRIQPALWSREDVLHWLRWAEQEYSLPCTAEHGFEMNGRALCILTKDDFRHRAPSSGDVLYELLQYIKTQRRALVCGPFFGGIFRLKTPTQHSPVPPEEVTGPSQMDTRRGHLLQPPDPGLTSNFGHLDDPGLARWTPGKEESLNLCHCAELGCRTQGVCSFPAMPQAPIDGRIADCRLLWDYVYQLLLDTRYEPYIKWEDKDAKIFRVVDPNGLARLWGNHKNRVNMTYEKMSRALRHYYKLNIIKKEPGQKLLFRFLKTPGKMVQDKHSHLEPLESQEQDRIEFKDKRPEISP
# In short: as §1
# ETV3 = molecular target: T12, ETV3 (Homo sapiens, UniProt P41162-2 1-143)
# T12 sequence: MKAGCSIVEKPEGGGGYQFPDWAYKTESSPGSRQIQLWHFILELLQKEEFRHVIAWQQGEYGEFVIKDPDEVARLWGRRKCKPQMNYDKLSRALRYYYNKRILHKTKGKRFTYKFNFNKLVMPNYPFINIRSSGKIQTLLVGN
# In short: as §1
Sequence,binding signal (ETV5),binding signal (ERF),binding signal (ELK1),binding signal (GABPA),binding signal (ERG),binding signal (ELF1),binding signal (EHF),binding signal (SPIB),binding signal (ELK3),binding signal (SPIC),binding signal (ELF4),binding signal (ELF3),binding signal (ETV1),binding signal (ETV3L),binding signal (SPDEF),binding signal (ETV7),binding signal (ETV3)
CATAAG,"1 fold enrichment (6-mer frequency, TF over GST control)","1 fold enrichment (6-mer frequency, TF over GST control)",–,–,–,–,–,–,–,–,–,–,–,–,–,–,–
AGTCCC,"1.04 fold enrichment (6-mer frequency, TF over GST control)","1.17 fold enrichment (6-mer frequency, TF over GST control)","1.06 fold enrichment (6-mer frequency, TF over GST control)","1.03 fold enrichment (6-mer frequency, TF over GST control)","1.07 fold enrichment (6-mer frequency, TF over GST control)","1.08 fold enrichment (6-mer frequency, TF over GST control)","1.01 fold enrichment (6-mer frequency, TF over GST control)","1.03 fold enrichment (6-mer frequency, TF over GST control)","1.01 fold enrichment (6-mer frequency, TF over GST control)","1.06 fold enrichment (6-mer frequency, TF over GST control)","1.06 fold enrichment (6-mer frequency, TF over GST control)","1.11 fold enrichment (6-mer frequency, TF over GST control)","1.11 fold enrichment (6-mer frequency, TF over GST control)","1.04 fold enrichment (6-mer frequency, TF over GST control)","1.03 fold enrichment (6-mer frequency, TF over GST control)","1.07 fold enrichment (6-mer frequency, TF over GST control)","1.06 fold enrichment (6-mer frequency, TF over GST control)"
